This note sets out measurements from PubChem BioAssay AID782 (Emory University Molecular Libraries Screening Center, 2007).

For orientation: inhibition means the drop in the measured response relative to a control, in per cent.

About 800 (0.36%) of roughly 220,000 compounds were called active.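 Rule for the calls: active = inhibition above about 30% (limit read from the data); inactive = the rest.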 This excerpt belongs to a sample that is enriched for actives.

Eukaryotic translation initiation factor 4E (Mus musculus) + Eukaryotic translation initiation factor 4 gamma 1 (Homo sapiens), sequence (P63073 whole entry, looked up, the tested form may be a part): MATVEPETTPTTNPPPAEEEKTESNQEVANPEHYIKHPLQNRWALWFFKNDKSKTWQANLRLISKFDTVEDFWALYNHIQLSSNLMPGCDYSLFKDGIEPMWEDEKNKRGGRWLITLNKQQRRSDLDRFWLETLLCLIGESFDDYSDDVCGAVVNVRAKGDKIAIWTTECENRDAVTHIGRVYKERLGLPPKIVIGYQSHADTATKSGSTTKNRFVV
Eukaryotic translation initiation factor 4E (Mus musculus) + Eukaryotic translation initiation factor 4 gamma 1 (Homo sapiens), sequence (Q04637 whole entry, looked up, the tested form may be a part): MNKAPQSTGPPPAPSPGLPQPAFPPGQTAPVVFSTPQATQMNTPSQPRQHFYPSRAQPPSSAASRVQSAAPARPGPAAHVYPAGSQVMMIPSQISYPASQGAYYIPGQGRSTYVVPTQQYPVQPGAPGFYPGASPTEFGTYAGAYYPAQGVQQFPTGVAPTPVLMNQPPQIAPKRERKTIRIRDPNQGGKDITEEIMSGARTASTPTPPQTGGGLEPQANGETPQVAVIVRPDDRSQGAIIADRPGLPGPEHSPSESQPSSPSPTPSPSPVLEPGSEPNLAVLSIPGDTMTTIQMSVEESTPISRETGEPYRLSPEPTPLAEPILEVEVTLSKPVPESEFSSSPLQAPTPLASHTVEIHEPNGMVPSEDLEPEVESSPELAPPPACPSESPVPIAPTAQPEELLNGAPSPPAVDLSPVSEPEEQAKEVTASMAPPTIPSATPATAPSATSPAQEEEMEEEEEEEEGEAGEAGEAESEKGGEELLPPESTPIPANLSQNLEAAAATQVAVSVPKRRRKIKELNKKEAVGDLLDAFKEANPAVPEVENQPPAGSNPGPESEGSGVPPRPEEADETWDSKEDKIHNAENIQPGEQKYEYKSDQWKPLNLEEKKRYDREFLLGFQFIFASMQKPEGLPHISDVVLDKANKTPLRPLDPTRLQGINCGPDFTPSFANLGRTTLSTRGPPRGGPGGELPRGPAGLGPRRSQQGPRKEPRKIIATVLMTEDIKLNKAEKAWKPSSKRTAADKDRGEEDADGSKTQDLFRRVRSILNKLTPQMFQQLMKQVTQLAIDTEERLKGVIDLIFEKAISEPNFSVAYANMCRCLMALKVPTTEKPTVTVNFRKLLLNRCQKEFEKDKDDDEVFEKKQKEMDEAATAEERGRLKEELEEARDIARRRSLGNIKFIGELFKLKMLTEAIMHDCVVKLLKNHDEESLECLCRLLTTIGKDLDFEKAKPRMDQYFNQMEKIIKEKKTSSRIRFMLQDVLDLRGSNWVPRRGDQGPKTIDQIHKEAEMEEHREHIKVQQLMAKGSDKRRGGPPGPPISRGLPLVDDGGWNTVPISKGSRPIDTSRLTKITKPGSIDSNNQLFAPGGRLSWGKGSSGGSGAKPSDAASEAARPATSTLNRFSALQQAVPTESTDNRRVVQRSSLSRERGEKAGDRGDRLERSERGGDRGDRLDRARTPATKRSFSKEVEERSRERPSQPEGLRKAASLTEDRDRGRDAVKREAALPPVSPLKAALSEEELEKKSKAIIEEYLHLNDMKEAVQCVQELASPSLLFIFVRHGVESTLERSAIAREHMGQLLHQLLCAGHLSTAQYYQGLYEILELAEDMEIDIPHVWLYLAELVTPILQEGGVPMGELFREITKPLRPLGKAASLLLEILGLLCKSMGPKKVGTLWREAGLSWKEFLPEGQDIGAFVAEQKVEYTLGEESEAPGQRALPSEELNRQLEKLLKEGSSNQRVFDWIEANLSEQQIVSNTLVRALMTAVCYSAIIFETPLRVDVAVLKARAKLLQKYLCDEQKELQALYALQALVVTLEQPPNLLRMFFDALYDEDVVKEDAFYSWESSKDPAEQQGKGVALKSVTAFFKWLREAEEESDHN

This assay has as its target Eukaryotic translation initiation factor 4E (Mus musculus) + Eukaryotic translation initiation factor 4 gamma 1 (Homo sapiens) (UniProt P63073+Q04637). Description: eIF4E–eIF4G protein interaction inhibitors, primary screen, biochemical, uHTS, TR-FRET, eIF4GI fragment (AID 782).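 Note: 0% = full FRET control wells and 100% = background wells lacking eIF4GI fragment.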 The conditions noted are these: TR-FRET eIF4E-eIF4GI(517-606) binding, 2 h; at 21.7 µM; active compounds read high. For orientation: TR-FRET usually uses a lanthanide donor and a delayed reading to cut background.
Take `CCN(Cc1ccccc1)C(=O)CN1C(=S)NC(C)(C)CC1C` (stereo unspecified): the inhibition was -8.44% (inactive).

As to `CC(C)(C)NC(=O)Cn1cnc2cc([N+](=O)[O-])ccc2c1=O`, the inhibition is 6.94% (inactive). The value for `O=C(Nc1ccc(Br)cc1)C1CCC(=O)N1Cc1ccccc1Cl` (stereo unspecified) was 7% (inactive); that for `CSc1nnnn1-c1c(C)cc(C)cc1C` was -8.98% (inactive); that for `Cc1cc2cc(CNC(=O)c3ccc(S(=O)(=O)N4CCOCC4)cc3)ccc2[nH]1` was -23.9% (inactive). With `Cc1ccc(N2C(=O)c3ccccc3C2(O)c2ncc[nH]2)cc1` (stereo unspecified), the inhibition is 55.4% (active). Regarding `O=C(N/N=C/c1ccc([N+](=O)[O-])o1)c1cccc(S(=O)(=O)N2CCOCC2)c1`, the inhibition was 0.27% (inactive). With `Cc1c(-c2cccc(Cl)c2)nc2ccccc2c1C(=O)OCC(=O)N(C)C1CCS(=O)(=O)C1` (stereo unspecified), the inhibition was 2.67% (inactive).

For `CCc1nnc(NC(=O)Cc2cccs2)s1`, the inhibition is 28.2% (inactive). In the case of `COc1ccc(-c2ccc(OC(=O)NC3CCS(=O)(=O)C3)cc2)cc1` (stereo unspecified), the inhibition is 2.9% (inactive). As for `COc1ccccc1OCC(=O)O/N=C(\N)c1ccccn1`, the inhibition is 4.41% (inactive).

In the case of `O=C(CN1CCN(c2ccc(O)cc2)CC1)Nc1cc(S(=O)(=O)N2CCOCC2)ccc1Cl`, the inhibition was 18.9% (inactive).

For `CN(C)CCCN(Cc1cc2cc3c(cc2[nH]c1=O)OCCO3)C(=O)NC1CCCCC1`, the inhibition was 2.76% (inactive). Turning to `CC1=CC2=NC(=O)/C(=C/c3coc4ccccc4c3=O)C(=N)N2O1`, the inhibition was -3.42% (inactive).

With `CC(Nc1nc(N2CCN(CCO)CC2)nc2ccccc12)c1ccccc1` (stereo unspecified), the inhibition is 1.5% (inactive). As for `Cc1ccc(-c2nc(SCC(=O)Nc3ccccc3OC(F)F)c3c(C)c(C(=O)O)sc3n2)cc1`, the figure is 34.5% (active). `C=C1C2C[C@H](O)C(C)(C)[C@@]2(O)[C@H](O)C[C@]23C[C@@](C)(O)[C@H](CC[C@H]12)[C@H]3O` (stereo partly specified): the inhibition was -4.67% (inactive). `FC(F)(F)c1nnc2ccc(N3CCN(c4ccccc4)CC3)nn12`: the inhibition is 0.95% (inactive). With `O=C1c2ccccc2C(O)N1Cc1ccccc1Cl` (stereo unspecified), the inhibition is 43.6% (active). In the case of `S=c1[nH]nc(-c2ccco2)n1/N=C/c1ccc(Br)s1`, the inhibition is 49.9% (active).

In the case of `Cc1ccc(Nc2ccc(C(N)=O)cc2[N+](=O)[O-])cc1`, the inhibition was -0.72% (inactive). Turning to `CCOc1cc(C(=S)N2CCOCC2)ccc1O`, the inhibition is 30.5% [fluorescence artefact?] (active).

Consider `CC1(C)CC(N(Cc2ccccc2)C(=O)Cc2ccccc2)CCO1` (stereo unspecified), for which the inhibition was 1.78% (inactive). `CCCn1nc(NS(=O)(=O)c2ccccc2)c2cc3cc(C)ccc3nc21`: the inhibition is 0.92% (inactive). Regarding `CCC(C)(C)NC(=O)/C=C/c1cc(OC)c(OC)c(S(=O)(=O)N2CCc3ccccc32)c1`, the inhibition was -2.6% (inactive). For `N#CCCCn1c(O)c(N=NC(=O)C(O)c2ccccc2)c2ccccc21` (stereo unspecified), the inhibition was 1.55% (inactive).

On to `Cc1ccc(NC(=O)/C(=C\c2ccccc2)NC(=O)c2ccco2)cc1`, for which the inhibition is -2.75% (inactive). The value for `COC(=O)Cc1csc(/N=C/c2c(O)n(-c3cccc(C(F)(F)F)c3)c(=O)c3ccccc23)n1` was 1.31% (inactive). Take `O=C(CSC(=S)N1CCOCC1)c1ccccc1`: the inhibition was 9.18% (inactive). In the case of `Cc1ccc(S(=O)(=O)N2CCN(S(=O)(=O)N3CCOCC3)CC2)cc1`, the inhibition is 0.52% (inactive). The value for `Cc1cc(-c2n[nH]c(=S)n2/N=C/c2ccco2)n[nH]1` was -0.15% (inactive); that for `CCCCNC(=O)N1CCN(S(C)(=O)=O)CC1` was 2.45% (inactive); that for `O=c1[nH]nc(CSCc2ccccc2Cl)[nH]1` was 37.7% (active). On to `Cc1nn(CC(=O)N/N=C/c2ccc(F)cc2)c(C)c1[N+](=O)[O-]`, for which the inhibition was 10.1% (inactive). For the compound `COC(=O)c1cc2n(n1)CCCNC2=O`, the inhibition was 2.7% (inactive). Turning to `C/C(=N\NC(=S)Nc1ccc(C)cc1)c1cc2ccccc2o1`, the inhibition is -0.73% (inactive). Turning to `O=C(N/N=C/c1ccc([N+](=O)[O-])cc1)c1c[nH]c2ccccc12`, the inhibition was -2.85% (inactive). For `O=[N+]([O-])c1cc(Cl)cc(/C=N/NC(=S)Nc2cc(S(=O)(=O)N3CCOCC3)ccc2Cl)c1O`, the inhibition was 37.9% (active).

Regarding `CCc1ccc(NC(=O)CC2C(=O)NCCN2C(=S)Nc2ccccc2)cc1` (stereo unspecified), the inhibition is 2.38% (inactive). In the case of `CCSc1nc(C)c(CCOc2cccc(C)c2)c(=O)[nH]1`, the inhibition was -0.93% (inactive). On to `COc1ccc(-n2c(C)cc(C(=O)CN3C(=O)NC4(CCc5ccccc54)C3=O)c2C)cc1` (stereo unspecified), for which the inhibition is -11% (inactive). In the case of `O=C(COC(=O)/C=C/c1ccc(S(=O)(=O)N2CCCCCC2)cc1)NCc1ccccc1Cl`, the inhibition was 2.41% (inactive). The value for `CCOc1cc(C(=O)OCC(=O)Nc2cccc(C)c2)ccc1OCC(=O)N1CCOCC1` was 0.63% (inactive); that for `Cc1ccc(NC(=S)NC2CCCC2)cc1` was 1.43% (inactive); that for `O=S(=O)(NCCc1ccc(F)cc1)c1cccc2cccnc12` was 68.5% (active). The value for `COC(=O)c1cc2occc2n1Cc1nc(-c2ccccc2C)oc1C` was 4.23% (inactive).
